# In PubChem BioAssay (EPA / NIEHS):
# Activity calls are given as the source filed them. Rule for the calls: active = hit-call score of the fitted dose curve at least 0.9, where 1 is the maximum; inactive = score below 0.9.
# Read-out: Fatty acid synthase (Homo sapiens) (UniProt P49327)
# Assay: LTEA_HepaRG_FASN: Life Technologies and Expression Analysis (LTEA) Assay for Fatty Acid Synthase (FASN) using HepaRG (AID 2283448)
# Settings: mRNA level, 48 h; actives raise or lower the signal
# Method: LTEA_HepaRG is a cell based, multiplexed-readout assay that uses HepaRG, a human liver cell line, with measurements taken at 48 hours after chemical dosing on a 96-well plate.LTEA_HepaRG_FASN is one of 102 assay component(s) measured in the LTEA HepaRG cell culture assay. It is a marker of Steatosis.Data from the assay component LTEA_HepaRG_FASN was analyzed into 1 endpoint. This assay endpoint, LTEA_HepaRG_FASN, was analyzed with bidirectional fitting relative to DMSO as the negative control and baseline of activity. Using a type of inducible reporter, measures of mRNA induction for gain or loss-of-signal activity can be used to understand regulation of transcription factor activity. To generalize the intended target to other relatable targets, this assay endpoint is annotated to the lyase intended target family, where the subfamily is fatty acid synthase.
# A total of 1060 chemcials from the ToxCast library were tested in eight-point concentration-response experiments. Cell culture and cytotoxicity assays were conducted at Thermo Fisher Scientific's Custom Services facility (Madison, WI). A single lot of human HepaRG cells (Thermo Fisher Scientific, Frederick, MD) was used for the cell culture experiments. 96-well format collagen type I coated plates of human HepaRG cells were prepared using established methods. Briefly, cryopreserved HepaRG cells were thawed, plated at a density of approximately 100,000 cells/well in HepaRG Thaw, Plate, and General Purpose media (HPRG770, Thermo Fisher Scientific), and incubated for 48 hours. 0.5% DMSO was selected as vehicle control to balance the requisite need of DMSO in HepaRG cultures to maintain differentiation (for example, baseline metabolism, proportions of hepatocytes vs. cholangiocytes), while enabling further hepatic receptor pathway activation (for example, PXR and CAR) in response to chemical exposure. 48 hours after plating, the culture medium was replaced with HepaRG Serum-Free Incudtion Media. Cells were exposed to each test chemical in duplicate and maintained in CO2 incubators for another 48 hours. Chemical plates were thawed to room temperature and 200x concentrations of treatment groups were prepared. 8-point conentration-reponse curves were made with the highest exposure at 100 uM, followed by half-log dilutions, all in 0.5% DMSO. Each test plate contained variouse controls, induction positive controls (1mM phenobarbital), cytotoxicity positive controls ([…] aflatoxin B1), vehicle controls (0.5% DMSO), and total lysis controls (0.5% DMSO). Cell morphology images were taken using an Essen IncuCyte FLR automated microscope, with six 96-well plates imaged in about 24 minutes. Images were captured and exported and JPEG files. Spent culture media was transfered to black-well plates for the LDH assay, and remaining media was sorted at -80 C for later use. Cells were treated with RLT buffer and frozen until shipped for gene expression analysis. Total RNA was isolated from the cell suspension in 75 uL of Buffer RLT (Qiagen, Germantown, MD 20874) by Quintiles/Expression Analysis (Durham, NC) using a custom isolation procedure. Total RNA from each plate well was transferred to a preamplification plate. Fluidigm's 96.96 Dynamic ArrayTM (Fluidigm, Amsterdam, the Netherlands) technology was used for gene expression analyses by quantitative reverse transcription polymerase chain reaction (qRT-PCR, performed by Quintiles/Expression Analysis, Durham, NC)89. Standard TaqManTM Assays (Applied Biosystems/ThermoFisher Scientific, Foster City, CA) were used to assess the expression of 93 genes selected based on their selectivity and sensitivity to important hepatic receptors known to be modulated by environmental chemicals; importance in human hepatocyte functionality; and hepatotoxicity. […]
# Fatty acid synthase (Homo sapiens), sequence (P49327 whole entry, looked up): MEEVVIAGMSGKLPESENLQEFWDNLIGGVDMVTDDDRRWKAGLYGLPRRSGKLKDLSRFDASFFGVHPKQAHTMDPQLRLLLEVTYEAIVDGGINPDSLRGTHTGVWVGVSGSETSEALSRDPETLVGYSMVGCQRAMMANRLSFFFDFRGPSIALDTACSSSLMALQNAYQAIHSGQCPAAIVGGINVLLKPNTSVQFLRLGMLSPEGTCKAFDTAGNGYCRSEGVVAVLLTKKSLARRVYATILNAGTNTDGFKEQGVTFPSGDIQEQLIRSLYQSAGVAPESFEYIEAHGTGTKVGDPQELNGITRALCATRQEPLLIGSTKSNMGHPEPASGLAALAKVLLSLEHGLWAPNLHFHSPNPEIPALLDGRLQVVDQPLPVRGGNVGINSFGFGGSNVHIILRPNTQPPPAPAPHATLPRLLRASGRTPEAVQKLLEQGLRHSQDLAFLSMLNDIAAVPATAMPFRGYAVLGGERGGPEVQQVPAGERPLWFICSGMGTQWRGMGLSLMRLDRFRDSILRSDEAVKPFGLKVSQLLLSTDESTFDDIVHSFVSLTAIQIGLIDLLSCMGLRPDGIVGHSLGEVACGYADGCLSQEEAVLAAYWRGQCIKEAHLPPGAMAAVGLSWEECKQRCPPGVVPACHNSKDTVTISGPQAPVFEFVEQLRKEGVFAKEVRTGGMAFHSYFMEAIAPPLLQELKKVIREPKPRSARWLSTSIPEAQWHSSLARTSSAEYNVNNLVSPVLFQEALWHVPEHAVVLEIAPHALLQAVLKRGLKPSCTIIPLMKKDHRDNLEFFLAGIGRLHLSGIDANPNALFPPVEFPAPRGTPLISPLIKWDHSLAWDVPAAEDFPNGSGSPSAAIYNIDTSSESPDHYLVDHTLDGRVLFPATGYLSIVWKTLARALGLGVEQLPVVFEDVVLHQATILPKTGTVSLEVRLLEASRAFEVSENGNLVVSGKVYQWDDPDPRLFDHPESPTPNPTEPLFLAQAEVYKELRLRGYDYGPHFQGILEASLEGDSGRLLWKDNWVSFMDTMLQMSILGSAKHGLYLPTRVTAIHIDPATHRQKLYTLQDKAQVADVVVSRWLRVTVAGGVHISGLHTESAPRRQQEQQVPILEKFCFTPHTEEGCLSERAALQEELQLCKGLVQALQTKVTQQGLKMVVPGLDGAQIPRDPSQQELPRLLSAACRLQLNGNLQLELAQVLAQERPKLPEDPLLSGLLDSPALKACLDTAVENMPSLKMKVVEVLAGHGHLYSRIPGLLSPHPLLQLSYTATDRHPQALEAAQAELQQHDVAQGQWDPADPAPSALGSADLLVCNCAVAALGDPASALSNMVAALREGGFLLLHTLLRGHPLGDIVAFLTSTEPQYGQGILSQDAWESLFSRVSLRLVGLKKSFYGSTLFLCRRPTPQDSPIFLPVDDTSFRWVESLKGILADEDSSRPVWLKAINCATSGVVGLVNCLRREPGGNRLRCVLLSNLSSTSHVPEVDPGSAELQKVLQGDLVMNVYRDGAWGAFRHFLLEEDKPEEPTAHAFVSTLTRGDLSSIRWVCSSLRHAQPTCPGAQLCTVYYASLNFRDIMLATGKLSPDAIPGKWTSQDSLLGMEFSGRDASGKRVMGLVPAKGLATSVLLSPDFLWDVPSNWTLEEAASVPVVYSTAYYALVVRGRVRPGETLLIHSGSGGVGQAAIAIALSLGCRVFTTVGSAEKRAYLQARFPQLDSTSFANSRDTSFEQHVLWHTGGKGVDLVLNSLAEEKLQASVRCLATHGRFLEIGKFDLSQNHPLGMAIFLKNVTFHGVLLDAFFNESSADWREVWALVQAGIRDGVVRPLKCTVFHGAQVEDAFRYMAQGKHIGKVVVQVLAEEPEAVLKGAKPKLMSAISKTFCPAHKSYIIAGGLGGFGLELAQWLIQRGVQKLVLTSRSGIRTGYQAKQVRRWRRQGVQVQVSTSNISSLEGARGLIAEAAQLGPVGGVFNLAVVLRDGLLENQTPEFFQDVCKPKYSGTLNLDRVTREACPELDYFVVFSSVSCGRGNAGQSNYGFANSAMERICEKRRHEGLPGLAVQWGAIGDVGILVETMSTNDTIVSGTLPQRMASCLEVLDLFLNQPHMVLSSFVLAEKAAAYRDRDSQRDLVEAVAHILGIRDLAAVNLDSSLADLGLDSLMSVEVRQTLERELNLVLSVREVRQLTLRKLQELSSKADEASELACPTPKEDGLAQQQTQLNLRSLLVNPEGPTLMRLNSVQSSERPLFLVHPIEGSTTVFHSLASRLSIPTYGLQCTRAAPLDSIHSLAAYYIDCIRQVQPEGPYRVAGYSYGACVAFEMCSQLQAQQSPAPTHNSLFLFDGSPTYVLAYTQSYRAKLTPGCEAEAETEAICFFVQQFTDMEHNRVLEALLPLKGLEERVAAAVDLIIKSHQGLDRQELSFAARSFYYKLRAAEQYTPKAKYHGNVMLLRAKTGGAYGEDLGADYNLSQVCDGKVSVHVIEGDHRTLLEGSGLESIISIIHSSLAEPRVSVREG
Structure (SMILES),AC50,outcome
CN(C)C(=O)Nc1ccc(Cl)c(Cl)c1,20.3 µM (active),–
C=CCOC(Cn1ccnc1)c1ccc(Cl)cc1Cl (stereo not given),38.3 µM (active),–
COC(=O)CSc1cc(N=c2sc(=O)n3n2CCCC3)c(F)cc1Cl,–,inactive
CCNc1nc(N)nc(Cl)n1,–,inactive
CCCCCCC(C)OC(=O)COc1nc(F)c(Cl)c(N)c1Cl (stereo not given),–,inactive
C#CCOC(=O)[C@@H](C)Oc1ccc(Oc2ncc(Cl)cc2F)cc1,13.3 µM (active),–
O=C(c1ccccc1)C1CCCCC1,–,inactive
CCOC(=O)C(C)Oc1ccc(Oc2nc3ccc(Cl)cc3o2)cc1 (stereo not given),–,inactive
Oc1ccc(C(c2ccc(O)cc2)C(Cl)(Cl)Cl)cc1,88.8 µM (active),–
CCCCC(CC)COC(=O)c1ccccc1C(=O)O (stereo not given),–,inactive
COc1c(Cl)ccc(Cl)c1C(=O)O,–,inactive
CCOC(=O)NCCOc1ccc(Oc2ccccc2)cc1,50 µM (active),–
C#C[C@]1(O)CC[C@H]2[C@@H]3CCC4=CC(=O)CC[C@@H]4[C@H]3CC[C@@]21CC,–,inactive
CCC(C)OC(=O)N1CCCCC1CCO (stereo not given),–,inactive
c1ccc(Nc2ccccc2)cc1,–,inactive
CSC(=O)c1cccc2nnsc12,–,inactive
CCCOC(=O)NCCCN(C)C,–,inactive
CC1(C)C(C=C(Cl)Cl)C1C(=O)OCc1cccc(Oc2ccccc2)c1 (stereo not given),–,inactive
CCCCC(CC)CN1C(=O)C2C3C=CC(C3)C2C1=O (stereo not given),34.6 µM (active),–
O=C(O)C1(C(=O)Nc2ccc(Cl)cc2Cl)CC1,69.8 µM (active),–

Structure (SMILES),AC50,outcome
CCCN(CCC)c1c([N+](=O)[O-])cc(C(F)(F)F)c(N)c1[N+](=O)[O-],50 µM (active),–
CCN(Cc1c(F)cccc1Cl)c1c([N+](=O)[O-])cc(C(F)(F)F)cc1[N+](=O)[O-],50 µM (active),–
CCCCCOC(=O)COc1cc(N2C(=O)C3=C(CCCC3)C2=O)c(F)cc1Cl,–,inactive
COC(=O)c1ccccc1C(=O)O,–,inactive
CC(C)(c1ccc(O)cc1)c1ccc(O)cc1,–,inactive
CCN(CC)C(=O)c1cccc(C)c1,–,inactive
S=C([S-])NCCNC(=S)[S-].[Mn+2],2.55 µM (active),–
CCCCOC(=O)[C@@H](C)Oc1ccc(Oc2ccc(C(F)(F)F)cn2)cc1,–,inactive
CC(C)CCCCCCc1ccc(O)cc1,–,inactive
CCCN(CCC)C(=O)SCC,–,inactive
COC(=O)c1ccc(I)cc1S(=O)(=O)NC(=O)Nc1nc(C)nc(OC)n1,–,inactive
CCCCOC(=O)C(C)Oc1ccc(Oc2ccc(C(F)(F)F)cn2)cc1 (stereo not given),–,inactive
O=C(Nc1ccc([N+](=O)[O-])cc1Cl)c1cc(Cl)ccc1O,2.94 µM (active),–
O=C(c1ccc(O)cc1O)c1ccc(O)cc1O,–,inactive
CCCCOCCOCCOCc1cc2c(cc1CCC)OCO2,–,inactive
c1ccc2[nH]c(-c3cscn3)nc2c1,–,inactive
C[C@]12C[C@H](O)[C@H]3[C@@H](CCC4=CC(=O)CC[C@@]43C)[C@@H]1CC[C@@H]2C(=O)CO,–,inactive
CCCOC(=O)c1ccc(C(=O)OCCC)nc1,–,inactive
CCOC(=O)c1ccc(O)cc1,–,inactive
CCOC(=O)C(C)Oc1ccc(Oc2cnc3cc(Cl)ccc3n2)cc1 (stereo not given),43 µM (active),–
